# Experimental data as given in the supplement of paper PMC3545927.
# The list shows a part of the results. The true hit rate is not given.
# B1: HC935 (peptide)
# chain: CAPVCQDHLEAGNASASA
# B2: HC285 (peptide)
# chain: CARDGKLPATAGNASASA
# B3: HC64 (peptide)
# chain: CATTPCLGSWAGNASASA
# B4: HC1087 (peptide)
# chain: CAAGYGAGVAAGNASASA
# B5: FS-2789 (peptide)
# chain: CARRRRGLECAGNASASA
# B6: FS-2081 (peptide)
# chain: CARRRRSGADAGNASASA
# B7: FS-1268 (peptide)
# chain: CARRRRERRDAGNASASA
# B8: FS-1922 (peptide)
# chain: CARRRRERDDAGNASASA
# B9: FS-92 (peptide)
# chain: CASMPRERRDAGNASASA
# B10: HC745 (peptide)
# chain: CALLCPAGHAAGNASASA
# B11: HC1019 (peptide)
# chain: CAYIEQGMMLAGNASASA
# B12: HC1898 (peptide)
# chain: CATTPCSTSWAGNASASA
# B13: HC2030 (peptide)
# chain: CAVVVCSMSYAGNASASA
# B14: HC29 (peptide)
# chain: CAMEECHQHLAGNASASA
# B15: HC1213 (peptide)
# chain: CAMTTDNLKCAGNASASA
# B16: HC724 (peptide)
# chain: CASSDLYLVTAGNASASA
# B17: FS-1784 (peptide)
# chain: CARRRRFPFVAGNASASA
# B18: FS-584 (peptide)
# chain: CACSHRERRDAGNASASA
# B19: FS-1317 (peptide)
# chain: CADWLRQRRTAGNASASA
# B20: FS-375 (peptide)
# chain: CARRRRERRTAGNASASA
# B21: FS-2786 (peptide)
# chain: CARRRRFVPVAGNASASA
# B22: FS-2596 (peptide)
# chain: CARRRRAVPVAGNASASA
# B23: FS-95 (peptide)
# chain: CASVDRWRRTAGNASASA
# B24: HC422 (peptide)
# chain: CAGAPTYSWGAGNASASA
# B25: HC2468 (peptide)
# chain: CAWTPCSAHLAGNASASA
# B26: HC1737 (peptide)
# chain: CAMEECSSHLAGNASASA
# B27: HC2520 (peptide)
# chain: CASTCCSAHLAGNASASA
# Biological target: furin, P09958
# Assay: furin cleavage Z-score vs untreated control; higher = more cleavage, active = 3.5 or more, inactive = 1 or less, 8 variable residues between constant flanks
# Procedure, shortened: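 Furin cleavage was scored on 8-mer peptides joined to a cDNA oligonucleotide and bound to magnetic beads at the N-terminus. Digestion with purified furin (1:10 enzyme:substrate, 0.01 ml, 50 mM HEPES pH 7.5, CaCl2, NaCl) lasted 7.5, 15 or 30 min. Freed DNA was tagged with adapters by PCR, sequenced and counted; the cleavage Z-score is the lowess-adjusted log count versus furin-free reactions, scaled by median absolute deviation.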
# furin, P09958, sequence (P09958 whole entry): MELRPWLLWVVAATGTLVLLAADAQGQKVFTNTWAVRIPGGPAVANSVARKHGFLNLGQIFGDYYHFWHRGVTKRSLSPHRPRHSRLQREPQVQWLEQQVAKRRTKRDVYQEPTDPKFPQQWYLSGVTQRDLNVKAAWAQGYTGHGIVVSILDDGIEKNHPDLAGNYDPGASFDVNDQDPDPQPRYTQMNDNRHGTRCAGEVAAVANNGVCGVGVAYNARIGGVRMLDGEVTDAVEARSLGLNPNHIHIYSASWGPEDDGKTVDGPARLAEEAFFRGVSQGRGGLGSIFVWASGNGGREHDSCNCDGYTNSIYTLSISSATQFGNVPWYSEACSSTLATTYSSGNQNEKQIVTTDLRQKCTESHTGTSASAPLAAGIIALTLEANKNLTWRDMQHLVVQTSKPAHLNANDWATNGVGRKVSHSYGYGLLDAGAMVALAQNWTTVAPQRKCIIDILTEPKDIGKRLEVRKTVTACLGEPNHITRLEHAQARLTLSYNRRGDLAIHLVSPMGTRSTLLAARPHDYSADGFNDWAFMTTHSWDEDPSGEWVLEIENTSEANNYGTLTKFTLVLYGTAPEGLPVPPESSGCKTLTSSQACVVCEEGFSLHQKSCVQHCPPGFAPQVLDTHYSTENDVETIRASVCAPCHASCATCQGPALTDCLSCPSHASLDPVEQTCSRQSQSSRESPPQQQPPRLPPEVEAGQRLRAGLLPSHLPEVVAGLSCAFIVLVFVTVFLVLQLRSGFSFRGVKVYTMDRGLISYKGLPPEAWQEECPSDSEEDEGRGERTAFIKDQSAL
Sequence,furin cleavage Z-score (7.5 min),furin cleavage Z-score (15 min),furin cleavage Z-score (30 min)
B1,-0.428 (inactive),-0.153 (inactive),-0.41 (inactive)
B2,1.05,2.03,0.856 (inactive)
B3,0.626 (inactive),0.544 (inactive),0.646 (inactive)
B4,1.51,-1.39 (inactive),-0.133 (inactive)
B5,6.18 (active),4.95 (active),7.29 (active)
B6,1.69,0.662 (inactive),0.709 (inactive)
B7,14.1 (active),12.4 (active),10.4 (active)
B8,7.16 (active),10.1 (active),7.38 (active)
B9,10.3 (active),12.9 (active),9.32 (active)
B10,0.399 (inactive),0.942 (inactive),-0.0279 (inactive)
B11,-1.18 (inactive),-0.261 (inactive),-0.872 (inactive)
B12,0.261 (inactive),0.66 (inactive),-0.516 (inactive)
B13,0.0385 (inactive),-1.4 (inactive),0.392 (inactive)
B14,0.383 (inactive),1.55,2.41
B15,-0.575 (inactive),-0.0624 (inactive),0.0584 (inactive)
B16,-0.584 (inactive),-0.169 (inactive),-0.884 (inactive)
B17,0.483 (inactive),0.473 (inactive),1.3
B18,6.92 (active),7.04 (active),8.38 (active)
B19,-0.575 (inactive),1.58,1.74
B20,10.4 (active),11 (active),9 (active)
B21,2.12,4.63 (active),5.2 (active)
B22,0.0891 (inactive),0.235 (inactive),1.42
B23,3.08,4.75 (active),4.05 (active)
B24,-0.832 (inactive),-0.574 (inactive),-0.69 (inactive)
B25,-0.238 (inactive),0.336 (inactive),-1.23 (inactive)
B26,-0.244 (inactive),0.0684 (inactive),0.567 (inactive)
B27,-0.141 (inactive),0.556 (inactive),-0.184 (inactive)
